# This excerpt belongs to a sample that is enriched for hits.
# Pf Dd2 inh: Plasmodium falciparum Dd2 growth inhibition; P. falciparum Dd2 growth, SYBR Green, 72 h; Potency, µM (series often up to 28.9 µM), for the others: top-dose activity, negative = inhibition, hits mostly inhibitors; 120,000 compounds, 4.3% hits; AID 1347417; active means well fitted inhibition curve with a large enough effect;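 further: plate controls were DMSO vehicle for no effect and reference drug for full effect; nearly all actives have a fitted effect of over 65% in size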
#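 Readout: SYBR Green fluorescence, 485 nm excitation, 535 nm emission, after ~16 h lysis at 37C. Before that, Dd2-infected red cells (2.5% hematocrit) grew 72 h with compound, 29 uM top final concentration.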
# Active calls of the source: *; i = inactive; [ ] = another dose, or the depositor's remark. Potency means the concentration at half of the fitted maximal effect.
SMILES,Pf Dd2 inh
Cc1ccn2c(Nc3ccccc3C)c(-c3ccc(N4CCOCC4)cc3)nc2c1,6.31µM*
O=C(CCc1ccccc1)NCCC1CCN(C(=O)Nc2ccc(F)cc2F)CC1,-6.7%
Cc1ccc2nc(N(Cc3cccnc3)C(=O)Cc3ccccc3)sc2c1,5.01µM*
CCOc1ccc(NC(=O)c2cnn3c2NC(c2cccc(OC)c2)=CC3c2ccccc2)cc1 (stereo not given),1.41µM*
CCC(=O)N1CCc2cc(Br)cc(S(=O)(=O)CCC(=O)NCCc3ccccc3Cl)c21,11.2µM*
COCC1CN(C(=O)c2nccc3ccccc23)CC12CCNCC2 (stereo not given),i
O=C(Nc1cc2c(cc1C(=O)c1ccccc1Cl)OCCO2)c1ccc(Br)cc1,12.8%
CCOC(=O)c1c(S(=O)(=O)N2CCCC(C(=O)N3CCN(c4cc(C)ccc4C)CC3)C2)c(C)n(C)c1C (stereo not given),1µM*
O=C(c1ccc(C(F)(F)F)cc1)N1CCC2(C1)C(=O)N(Cc1ccccc1)c1ccccc12 (stereo not given),-14.9%
CCS(=O)(=O)N1CC[C@H]2C(=O)NCCCCCCN(Cc3ccncc3)[C@@H]2C1,16.2%
O=C(NCCc1ccccc1)C1CCN(C(=O)[C@H]2CCC[C@H](O)C2)CC1,-10.0%
CCOCC(=O)N1CCC(N2C(=O)C(O)C23CCCCC3)CC1 (stereo not given),2.3%
CCOC(=O)c1ccc(N2C(=O)c3n[nH]c(-c4cccs4)c3C2c2ccc(OC)cc2OC)cc1 (stereo not given),11.2µM*
CCN1C(=O)c2ccccc2Sc2ccc(NC(=O)Nc3cc(C)cc(C)c3)cc21,-11.4%
CN1CCC(N2CC[C@H](c3nnc(-c4ccc(N(C)C)cc4)o3)C2)CC1,i
CCOc1ccc(-c2cc3nc(C4CCN(C(=O)OC(C)(C)C)CC4)c(C(=O)Nc4ccc(C)cc4C)cn3n2)cc1,8.91µM*
COc1ccc(C2(CC(=O)N3CCC(Oc4ccc(F)cc4)CC3)CC(=O)N(C3CC3)C2=O)cc1 (stereo not given),0.5%
COc1ccc(NC(=O)Cn2c(SCc3cc(C)ccc3C)nc3ccncc32)c(OC)c1OC,-16.8%
COc1ccc(CN2CCCCC23Cc2ccccc2CNC3=O)cc1OC (stereo not given),-17.4%
COc1cc(NC(=O)Cn2c(N3CCc4ccccc4C3)nc(C)cc2=O)cc(OC)c1OC,-22.9%
Cc1cnc(C(=O)N2CCC3(CC2)CC(CO)N(C(=O)c2ccccc2)C3)cn1 (stereo not given),-9.7%
CCc1ccc(CNC(=O)c2ccc3c(c2)nc2n3CCC(C)C2)cc1 (stereo not given),13.2%
COCCC(=O)N1C[C@@H](Oc2ccccc2)C[C@@H]1C(=O)N1CCOCC1,24.9%
Cc1noc(C)c1S(=O)(=O)N1CCC(N2CC(OCC3CC3)C23CCCCC3)CC1 (stereo not given),-12.8%
Cn1nc(C2CCN(C(=O)c3ccc(F)cc3)CC2)[nH]c1=O,-19.0%[44.1 µM]
SMILES,Pf Dd2 inh
CCc1c(CN2CCN(c3ccccc3F)CC2)csc1C,-0.8%
O=C(Nc1ccc2c(N3CCCCC3)ncnc2c1)c1ccccc1C(F)(F)F,11.2µM*
CCc1nc(-c2c3n(c(=O)n(CC(=O)Nc4cc(C)cc(C)c4)c2=O)CCCC3)no1,-22.0%
COCCNC(=O)c1cc(-c2ccccc2F)cc2c1OCCN2Cc1cccnc1,-8.3%[44.1 µM]
O=C(NCC12CCCN1CCC2)c1ccc(C2CCNC2)cc1 (stereo not given),-7.4%
CCCCN1CCN(C(=O)c2cc(Cl)c(C)c(Cl)c2)CC1=O,-7.1%
COc1cccc(C(=O)c2cn(CC(=O)NCCc3ccccc3)c3nc(C)ccc3c2=O)c1,i
COc1cccc(NC(=O)[C@@H]2C[C@@H](c3cccc(C(F)(F)F)c3)N(C)C2)c1,-15.3%[44.1 µM]
COc1ccccc1C(=O)N1CC(N(C)c2ccccc2C)C1,-10.3%
Cc1nc(-c2ccc(F)cc2)n(CC(=O)Nc2cc(C(F)(F)F)ccc2Cl)c(=O)c1CCO,11.2µM*
CNC(=O)c1cn2c(n1)CN([S+](=O)([O-])c1c(C)noc1C)CC2,43.6%
c1cc(-c2cc(-c3cn[nH]c3)c3cncn3c2)cc(N2CCOCC2)c1,-15.3%[44.1 µM]
O=C(NCCCc1ccccc1F)[C@@]12CNC[C@@H]1CN(Cc1ccccc1)C2,7.94µM*
CC(C)NC(=O)c1ccc(Cn2ccn3nc4c(c3c2=O)CCCC4)cc1,-4.0%
COc1cc(O)ccc1-c1nc2ccc(Br)cn2c1Nc1ccccc1C,6.31µM*
c1ccc2c(c1)COC1(CCNC1)CN2CC1CCCCC1 (stereo not given),12.6µM*
COCCN1C(=O)c2ccccc2C(C(=O)NCCc2ccccc2)C12CCCC2 (stereo not given),-19.7%
CN(CC1CCOC1)S(=O)(=O)c1ccc(Cl)cc1 (stereo not given),2.0%[5.79 µM]
Cc1ncccc1OC1(C(=O)NCc2n[nH]c3c2CCC3)CCNCC1,8.1%
Cc1cc(N2CCN(C)CC2)nc2ccc(NC(=O)Nc3ccc(Cl)cc3)cc12,11.2µM*
CN1CC(=O)N(c2ccc(Cl)cc2)Cc2c(NC3CCNCC3)ncnc21,3.4%
Cc1nc2c(c(-c3ccc(Cl)cc3)n1)CCN(C(=O)Nc1ccccc1)CC2,i
Cc1cccc(C)c1NC(=O)Cn1c(=O)n(CC2CCC(C(=O)NCCc3ccccc3)CC2)c(=O)c2ccccc21 (stereo not given),i
O=C(c1cccnc1OC1CCN(S(=O)(=O)Cc2ccccc2)C1)N1CCOCC1 (stereo not given),-20.7%
COCCN1CCN(C[C@@H]2C=C(C)[C@H](Cc3nnc(C)o3)C[C@H]2C(C)C)CC1,-12.8%[44.1 µM]
SMILES,Pf Dd2 inh
COc1ccc(-c2nc3ccc(Cl)cn3c2Nc2ccc(C)cc2)cc1,-13.6%
CC1(COc2ccccc2)COc2ccc(C(=O)NCc3cccnc3)cc2N1 (stereo not given),-20.4%[44.1 µM]
O=C(c1cccc(F)c1)N1CCC2(CC1)N=C(c1ccc(Cl)cc1)NO2,i
COc1ccc(-c2nc3c(c(=O)[nH]2)CCN(C(=O)CSc2ccccc2)C3)cc1,4.47µM*
O=C(NCc1ccccc1)c1ccc(CSc2nc3cccnc3n2Cc2ccccc2F)cc1,3.0%
COc1ccc(OC)c(CNC(=O)CC2CCCCN(C)C2=O)c1 (stereo not given),-6.2%
C[C@@H](c1ccccc1)N1C(=O)[C@@H]2CN(C(=O)c3ccco3)CCN2C1=O,-21.5%[44.1 µM]
CCOC(=O)c1c(C)oc2ncnc(Nc3ccc(OCC)cc3)c12,-1.3%
CCN(CC)c1cc2c(cc1F)c(=O)c(S(=O)(=O)c1cccc(C)c1)cn2C,8.8%
COc1ccc(C(=O)N2CCCOCCNC(=O)CC2)cc1F,0.2%
O=C(CN1C(=O)NC2(CCS(=O)(=O)CC2)C1=O)Nc1ccc(F)cc1F,0.9%
O=C(NCc1cccc(Br)c1)c1noc(-c2ccc(F)cc2)n1,49.7%

# Assay outcomes as filed in PubChem BioAssay.
